# About 6,500 targets were measured; listed, in parts, are those with a hit and a random draw of the rest. About 2% of all pairs of compound and target were hits. Unmarked numbers belong to inactive results.
# Compound: COC(=O)C#Cc1ccccc1 [methyl 3-phenylpropiolate]
# Test: log2 ratio of iodoacetamide-alkyne labeling of the cysteine site, DMSO over compound (competition); higher = stronger covalent engagement of the cysteine by the compound, active = 1 or more
# Details: 500 µM; treatment time 1 h; system: HEK293T cell lysate
# In short: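 For each cysteine, the log2 competition ratio is mean control-channel reporter intensity over mean compound-channel reporter intensity. HEK293T lysate (2 mg/mL) was exposed to vehicle or electrophile (500 µM, 1 h, ambient temperature), labelled with iodoacetamide alkyne (1 h), clicked to sCIP-TMT reagents, digested overnight with trypsin at 37 °C, streptavidin-enriched and analysed by Orbitrap Eclipse LC-MS/MS with FAIMS and FragPipe. Cysteines quantified in only one of three replicates, each with duplicate channels, were excluded.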
# Chain of UniProt O95197 (O95197 whole entry): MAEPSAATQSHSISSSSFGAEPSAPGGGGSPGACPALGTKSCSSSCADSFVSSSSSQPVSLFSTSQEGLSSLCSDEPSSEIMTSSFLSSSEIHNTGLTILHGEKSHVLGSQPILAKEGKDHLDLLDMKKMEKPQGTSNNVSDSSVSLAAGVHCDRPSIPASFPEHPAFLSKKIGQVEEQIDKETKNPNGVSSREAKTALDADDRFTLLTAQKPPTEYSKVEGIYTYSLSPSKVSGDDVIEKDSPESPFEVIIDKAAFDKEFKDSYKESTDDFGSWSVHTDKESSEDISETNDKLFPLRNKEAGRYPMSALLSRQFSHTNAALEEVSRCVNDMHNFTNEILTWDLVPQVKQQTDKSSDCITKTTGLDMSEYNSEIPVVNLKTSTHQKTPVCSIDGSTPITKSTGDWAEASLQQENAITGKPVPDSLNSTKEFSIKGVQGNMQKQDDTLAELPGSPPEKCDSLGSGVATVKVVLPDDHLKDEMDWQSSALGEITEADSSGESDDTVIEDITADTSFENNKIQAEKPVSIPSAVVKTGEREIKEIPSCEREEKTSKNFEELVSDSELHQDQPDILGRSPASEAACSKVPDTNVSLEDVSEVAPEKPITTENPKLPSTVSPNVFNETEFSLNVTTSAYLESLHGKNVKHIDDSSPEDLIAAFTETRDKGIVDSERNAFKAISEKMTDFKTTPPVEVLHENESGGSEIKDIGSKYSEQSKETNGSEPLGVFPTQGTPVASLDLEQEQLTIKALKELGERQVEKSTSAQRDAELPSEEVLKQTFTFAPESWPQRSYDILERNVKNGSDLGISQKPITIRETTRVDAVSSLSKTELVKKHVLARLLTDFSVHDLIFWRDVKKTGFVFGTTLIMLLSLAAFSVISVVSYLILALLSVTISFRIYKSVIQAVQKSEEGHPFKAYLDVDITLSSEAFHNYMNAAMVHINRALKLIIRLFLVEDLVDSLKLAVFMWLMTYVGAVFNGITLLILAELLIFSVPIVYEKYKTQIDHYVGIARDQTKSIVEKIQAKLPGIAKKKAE
# Chain of UniProt P31943 (P31943 whole entry, looked up): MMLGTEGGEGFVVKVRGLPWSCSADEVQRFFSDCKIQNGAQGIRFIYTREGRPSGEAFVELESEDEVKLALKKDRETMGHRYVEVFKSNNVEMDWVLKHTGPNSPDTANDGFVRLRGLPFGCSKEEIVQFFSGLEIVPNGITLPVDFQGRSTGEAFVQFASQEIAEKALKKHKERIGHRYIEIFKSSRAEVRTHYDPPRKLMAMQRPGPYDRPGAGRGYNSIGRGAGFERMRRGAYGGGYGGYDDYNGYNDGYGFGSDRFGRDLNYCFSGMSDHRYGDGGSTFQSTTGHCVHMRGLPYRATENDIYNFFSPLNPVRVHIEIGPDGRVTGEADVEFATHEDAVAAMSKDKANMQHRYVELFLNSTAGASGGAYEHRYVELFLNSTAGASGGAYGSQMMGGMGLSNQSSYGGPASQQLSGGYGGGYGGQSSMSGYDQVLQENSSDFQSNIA
# Chain of UniProt P52306 (P52306 whole entry, looked up): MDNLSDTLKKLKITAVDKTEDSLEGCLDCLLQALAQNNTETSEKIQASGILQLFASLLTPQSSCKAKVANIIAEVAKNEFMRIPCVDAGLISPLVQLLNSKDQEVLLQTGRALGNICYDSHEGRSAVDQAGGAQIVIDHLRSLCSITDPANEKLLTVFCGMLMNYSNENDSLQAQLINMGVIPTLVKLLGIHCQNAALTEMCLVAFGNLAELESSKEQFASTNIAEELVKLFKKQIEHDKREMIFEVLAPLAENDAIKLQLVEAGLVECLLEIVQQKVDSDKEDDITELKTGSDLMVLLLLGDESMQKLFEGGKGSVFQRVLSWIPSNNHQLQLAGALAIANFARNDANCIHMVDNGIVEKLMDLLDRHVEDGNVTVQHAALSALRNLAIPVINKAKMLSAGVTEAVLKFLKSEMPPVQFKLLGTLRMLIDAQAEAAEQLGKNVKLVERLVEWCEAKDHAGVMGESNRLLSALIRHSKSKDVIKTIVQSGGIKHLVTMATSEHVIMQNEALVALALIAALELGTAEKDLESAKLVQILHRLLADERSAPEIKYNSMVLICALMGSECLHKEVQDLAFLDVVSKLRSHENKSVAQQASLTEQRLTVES
# Chain of UniProt P50990 (P50990 whole entry, looked up): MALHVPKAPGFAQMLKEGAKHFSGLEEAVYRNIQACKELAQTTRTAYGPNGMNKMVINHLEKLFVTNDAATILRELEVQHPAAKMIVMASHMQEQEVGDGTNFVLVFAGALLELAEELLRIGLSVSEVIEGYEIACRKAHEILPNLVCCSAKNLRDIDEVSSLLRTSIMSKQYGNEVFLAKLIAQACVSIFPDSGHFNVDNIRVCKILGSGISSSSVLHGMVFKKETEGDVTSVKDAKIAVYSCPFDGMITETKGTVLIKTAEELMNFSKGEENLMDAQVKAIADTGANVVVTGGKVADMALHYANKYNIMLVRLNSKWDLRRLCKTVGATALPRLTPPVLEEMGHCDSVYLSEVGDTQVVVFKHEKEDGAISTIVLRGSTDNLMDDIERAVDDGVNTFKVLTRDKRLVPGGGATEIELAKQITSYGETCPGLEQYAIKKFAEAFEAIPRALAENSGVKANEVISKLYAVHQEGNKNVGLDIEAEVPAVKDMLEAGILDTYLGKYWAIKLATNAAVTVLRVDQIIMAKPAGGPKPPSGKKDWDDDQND
# Chain of UniProt O95243 (O95243 whole entry): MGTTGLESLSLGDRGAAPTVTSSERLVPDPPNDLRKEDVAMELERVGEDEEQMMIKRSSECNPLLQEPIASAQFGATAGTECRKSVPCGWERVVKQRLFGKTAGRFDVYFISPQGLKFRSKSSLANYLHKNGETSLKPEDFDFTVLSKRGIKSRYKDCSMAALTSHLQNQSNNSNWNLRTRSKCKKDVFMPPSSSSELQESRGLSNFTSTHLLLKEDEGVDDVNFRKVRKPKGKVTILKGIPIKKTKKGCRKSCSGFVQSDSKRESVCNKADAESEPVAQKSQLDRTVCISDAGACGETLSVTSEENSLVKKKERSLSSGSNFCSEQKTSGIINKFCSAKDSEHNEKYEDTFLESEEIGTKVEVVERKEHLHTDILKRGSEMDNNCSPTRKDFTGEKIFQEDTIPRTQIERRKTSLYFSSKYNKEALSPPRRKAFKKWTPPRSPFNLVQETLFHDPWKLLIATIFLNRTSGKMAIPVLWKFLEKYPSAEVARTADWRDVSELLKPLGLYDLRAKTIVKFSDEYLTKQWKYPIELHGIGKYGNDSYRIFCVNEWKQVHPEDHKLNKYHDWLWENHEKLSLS
# Chain of UniProt P47756 (P47756 whole entry, looked up): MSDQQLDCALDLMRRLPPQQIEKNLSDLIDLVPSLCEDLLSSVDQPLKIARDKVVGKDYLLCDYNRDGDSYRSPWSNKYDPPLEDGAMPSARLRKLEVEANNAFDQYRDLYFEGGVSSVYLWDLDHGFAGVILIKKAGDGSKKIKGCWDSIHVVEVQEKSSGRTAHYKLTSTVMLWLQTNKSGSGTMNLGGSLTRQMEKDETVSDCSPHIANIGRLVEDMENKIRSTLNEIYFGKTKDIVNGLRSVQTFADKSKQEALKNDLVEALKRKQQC
# Chain of UniProt P52701 (P52701 whole entry, looked up): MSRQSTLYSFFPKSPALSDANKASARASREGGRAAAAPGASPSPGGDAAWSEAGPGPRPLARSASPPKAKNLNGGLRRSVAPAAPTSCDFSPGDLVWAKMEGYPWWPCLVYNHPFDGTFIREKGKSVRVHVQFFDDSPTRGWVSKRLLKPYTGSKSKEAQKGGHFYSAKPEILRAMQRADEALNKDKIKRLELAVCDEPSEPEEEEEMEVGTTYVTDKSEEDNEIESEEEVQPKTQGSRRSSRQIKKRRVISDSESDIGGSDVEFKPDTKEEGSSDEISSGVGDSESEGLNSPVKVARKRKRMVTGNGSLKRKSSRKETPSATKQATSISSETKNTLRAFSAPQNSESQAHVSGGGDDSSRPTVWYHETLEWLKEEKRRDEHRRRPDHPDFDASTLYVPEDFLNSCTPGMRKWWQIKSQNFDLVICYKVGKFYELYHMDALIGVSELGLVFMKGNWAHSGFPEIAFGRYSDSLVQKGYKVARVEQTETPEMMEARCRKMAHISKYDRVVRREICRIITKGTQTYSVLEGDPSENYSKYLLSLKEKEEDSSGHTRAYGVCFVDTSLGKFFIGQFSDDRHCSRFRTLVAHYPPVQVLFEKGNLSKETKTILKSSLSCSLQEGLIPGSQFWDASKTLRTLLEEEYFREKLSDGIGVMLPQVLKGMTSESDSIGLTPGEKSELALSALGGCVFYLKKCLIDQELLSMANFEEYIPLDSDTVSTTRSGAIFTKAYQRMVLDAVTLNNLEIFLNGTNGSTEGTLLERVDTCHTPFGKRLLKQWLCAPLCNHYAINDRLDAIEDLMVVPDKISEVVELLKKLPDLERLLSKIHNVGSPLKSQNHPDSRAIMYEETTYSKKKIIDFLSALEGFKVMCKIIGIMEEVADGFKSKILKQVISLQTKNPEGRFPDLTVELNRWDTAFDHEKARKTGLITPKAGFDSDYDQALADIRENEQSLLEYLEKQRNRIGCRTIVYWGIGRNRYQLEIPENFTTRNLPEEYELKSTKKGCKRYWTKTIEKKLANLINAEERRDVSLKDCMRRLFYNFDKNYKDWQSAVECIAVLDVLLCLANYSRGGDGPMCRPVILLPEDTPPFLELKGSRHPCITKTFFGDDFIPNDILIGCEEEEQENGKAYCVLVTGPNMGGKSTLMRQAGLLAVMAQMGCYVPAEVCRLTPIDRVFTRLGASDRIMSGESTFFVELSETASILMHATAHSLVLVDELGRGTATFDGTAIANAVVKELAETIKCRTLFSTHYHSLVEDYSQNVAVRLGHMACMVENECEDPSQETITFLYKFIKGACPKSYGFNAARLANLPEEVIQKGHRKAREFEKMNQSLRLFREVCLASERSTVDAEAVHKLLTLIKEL
row,Target,log2 ratio of iodoacetamide-alkyne labeling
1,HSP90B1 C645 (UniProt P14625),-0.0466
2,IDH3A C331 (UniProt P50213),0.257
3,UniProt P25705_C244,0.205
4,PRKCSH C500 (UniProt P14314),0.513
5,UniProt P00519_C1100,0.9
6,CAPZB C206 (UniProt P47756),0.316
7,PRKAR2A C128 (UniProt P13861),0.00919
8,TTK C322 (UniProt P33981),1.29 (active)
9,CCT5 C377 (UniProt P48643),0.18
10,MPG C56 (UniProt P29372),1.66 (active)
11,RRM1 C352 (UniProt P23921),0.357
12,UniProt O96017_C385,0.227
13,FECH C395 (UniProt P22830),0.372
14,RPL4 C208 (UniProt P36578),0.273
15,UniProt P10155_C71,0.136
16,FLNA C1018 (UniProt P21333),0.0782
17,RTN3 C34 (UniProt O95197),1.43 (active)
18,OAT C253 (UniProt P04181),0.0787
19,HSP90AA1 C420 (UniProt P07900),-0.4
20,RPS17 C35 (UniProt P08708),-0.00485
21,STIP1 C339 (UniProt P31948),0.0728
22,ANXA7 C327 (UniProt P20073),0.191
23,VDAC2 C13 (UniProt P45880),1.11 (active)
24,VDAC2 C227 (UniProt P45880),1.39 (active)
25,HNRNPA3 C85 (UniProt P51991),0.23

row,Target,log2 ratio of iodoacetamide-alkyne labeling
1,MAP1B C73 (UniProt P46821),0.173
2,FLNA C2107 (UniProt P21333),0.12
3,COMT C241 (UniProt P21964),0.194
4,MAP4K4 C202 (UniProt O95819),0.624
5,HSPA4L C421 (UniProt O95757),-0.0563
6,UniProt P49840_C398,0.241
7,ST13 C209 (UniProt P50502),0.272
8,CAPZA2 C111 (UniProt P47755),0.0355
9,MAP1B C2065 (UniProt P46821),0.623
10,DSP C3 (UniProt P15924),1.14 (active)
11,HSPA4 C417 (UniProt P34932),0.208
12,ANXA7 C363 (UniProt P20073),0.0125
13,IMPDH2 C95 (UniProt P12268),-0.293
14,RPL10 C195 (UniProt P27635),0.694
15,ETFB C42 (UniProt P38117),0.207
16,RANGAP1 C303 (UniProt P46060),0.47
17,SLC25A5 C160 (UniProt P05141),0.177
18,G6PD C385 (UniProt P11413),0.327
19,MFN2 C348 (UniProt O95140),-0.0549
20,CCT4 C337 (UniProt P50991),0.0635
21,UniProt P14618_C424,-0.246
22,ALDOA C202 (UniProt P04075),-0.0261
23,ACAA1 C177 (UniProt P09110),0.162
24,SEC24B C562 (UniProt O95487),0.735
25,ATP1A1 C428 (UniProt P05023),0.234

row,Target,log2 ratio of iodoacetamide-alkyne labeling
1,MSH6 C1337 (UniProt P52701),0.14
2,SMC2 C326 (UniProt O95347),0.547
3,RAP1GDS1 C85 (UniProt P52306),0.197
4,HCFC1 C1872 (UniProt P51610),1.32 (active)
5,HNRNPM C114 (UniProt P52272),-0.0182
6,SFPQ C297 (UniProt P23246),-0.122
7,PTPN2 C330 (UniProt P17706),0.608
8,CCT8 C244 (UniProt P50990),0.242
9,MDH2 C128 (UniProt P40926),-0.335
10,HSPA4L C167 (UniProt O95757),-0.00119
11,PLCG1 C976 (UniProt P19174),1.9 (active)
12,RANBP2 C82 (UniProt P49792),0.564
13,RANBP2 C581 (UniProt P49792),0.41
14,UniProt P49591_C431,-0.00377
15,FDFT1 C6 (UniProt P37268),0.233
16,HNRNPA3 C196 (UniProt P51991),-0.0216
17,FLNA C478 (UniProt P21333),0.00171
18,IMPDH2 C140 (UniProt P12268),1.11 (active)
19,PEX5 C11 (UniProt P50542),0.204
20,MBD4 C268 (UniProt O95243),1.12 (active)
21,FASN C1186 (UniProt P49327),-0.0549
22,PFKL C170 (UniProt P17858),0.343
23,FLNA C1453 (UniProt P21333),0.357
24,HNRNPH1 C267 (UniProt P31943),0.211

# Reference: the supplement of paper PMC11006884
